Only some compounds are listed: those with a hit (about 2.5% of all), similar ones and a draw of the others.
Cruzain noTriton: qHTS Assay for Promiscuous and Specific Inhibitors of Cruzain (without detergent). Cruzipain (Trypanosoma cruzi), P25779. purified cruzain, Z-FR-AMC fluorescence, no detergent. Potency, µM, most hits filed as inhibitors. hit rate 2.3% among 200,000; further: nearly all actives have a fitted effect of over 40% in size
Target sequence (P25779 123-467 limits assumed): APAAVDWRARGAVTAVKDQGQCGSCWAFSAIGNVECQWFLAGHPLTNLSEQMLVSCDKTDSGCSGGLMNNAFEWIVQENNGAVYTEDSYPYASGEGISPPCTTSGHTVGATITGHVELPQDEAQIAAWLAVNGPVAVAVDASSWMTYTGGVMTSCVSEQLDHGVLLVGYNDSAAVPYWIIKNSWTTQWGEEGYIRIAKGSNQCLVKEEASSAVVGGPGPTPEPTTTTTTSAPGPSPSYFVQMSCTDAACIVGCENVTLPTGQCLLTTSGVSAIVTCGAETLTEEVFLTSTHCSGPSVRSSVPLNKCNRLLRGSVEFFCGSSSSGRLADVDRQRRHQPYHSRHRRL
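Purified cruzain at 1.5 nM, pre-incubated 15 min with compound at room temperature in 100 mM sodium acetate pH 5.5, 5 mM DTT, 0.00005% Triton X-100. Reaction started with 2 uM Z-FR-AMC; AMC fluorescence increase over 60 s gives rate.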
Cruzain Triton: qHTS Assay for Promiscuous and Specific Inhibitors of Cruzain (with detergent). Cruzipain (Trypanosoma cruzi), P25779. purified cruzain, Z-FR-AMC fluorescence, 0.01% Triton. Potency, µM, hits mostly inhibitors. hit rate 0.43% among 200,000; further: nearly all actives have a fitted effect of over 40% in size
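Purified cruzain (1.5 nM final) was preincubated with compounds for 15 min at room temperature in 100 mM sodium acetate pH 5.5, 5 mM DTT, 0.01% Triton X-100. Reaction started with 2 uM Z-FR-AMC; AMC fluorescence change over 60 s gave activity.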
Large screens that a line does not name were inactive. The call rests on the fitted dose curve; in most records, active means well fitted curve in the direction sought with a large enough effect; inconclusive means small, poorly fitted or top-dose-only effect, or another doubt; inactive means no such curve, though single readings can be large; an effect the other way counts as inactive or inconclusive.

CC(C)NC(=O)N1CC[C@@]2(CCCN(S(=O)(=O)c3ccccc3)C2)C1	none
Cc1cccc(NC(=O)C(=O)NCCc2csc(-c3ccc(F)cc3)n2)c1C	none
COc1cccc(C2CC(c3cccs3)=NN2C(=O)CSc2nc3ccccc3s2)c1OC (stereo unspecified)	Cruzain noTriton 13µM, Cruzain Triton inconclusive
COc1ccc2c(c1)c(=O)c(S(=O)(=O)c1ccccc1)cn2CC(=O)Nc1ccc2c(c1)OCO2	none
CC(C)(C)c1ccc(C2Sc3ccccc3NC3=C2C(=O)c2ccccc23)cc1 (stereo unspecified)	Cruzain noTriton 7.9µM
COc1ccccc1CNC(=O)CC(c1ccc(OC)c(OC)c1)N1Cc2ccccc2C1=O (stereo unspecified)	none
COc1ccccc1CNc1ccc(-c2nc(C(C)C)no2)cc1[N+](=O)[O-]	Cruzain noTriton inconclusive
CN1CCN(C(=S)Nc2ccc(Cl)cc2Cl)CC1	Cruzain noTriton 1.6µM
CC1=N[C@@](C)(COC(=O)[C@]2(C)N[C@](C)(CO)CO2)COC1=O	none
COc1cccc(-n2ccn(CC(=O)c3ccc(F)cc3)c(=O)c2=O)c1	none
COCCOC(=O)C1=C(C)NC(SCC(=O)NC(C)(C)C)=C(C#N)C1c1ccco1 (stereo unspecified)	none
CCCCOc1ccc(NC(=S)Nc2cc(C)nc(SCCCC)n2)cc1	Cruzain noTriton 25µM
CCc1ccc(OCC(=O)NNC(=O)CSc2ncnc3sc(C)c(C)c23)cc1	Cruzain noTriton 20µM
Fc1ccccc1/C=N/NC(=S)Nc1ccc(Cl)cc1Cl	Cruzain noTriton 10µM
COc1cccc(CNC(=O)CSc2nc(=O)[nH]c3c2CCC3)c1	none
Cc1ccc(CSc2nnc3[nH]c(=O)cc(-c4ccccc4)n23)cc1	none
Cc1ccc(C)c(CN2C(=O)c3ccccc3S(=O)(=O)c3ccc(C(=O)N4CCc5ccccc54)cc32)c1	Cruzain noTriton 31.6µM
Cc1cccc(-c2nnc3n2N=C(c2ccc(Br)cc2)CS3)c1	none
Cc1cc(C)c(NC(=O)C2CCN(C(=O)N3CC(C)Oc4ccc(Cl)cc43)CC2)c(C)c1 (stereo unspecified)	Cruzain noTriton inconclusive
COc1ccc(N2C(=O)CSC23CCC(C(C)(C)C)CC3)cc1 (stereo unspecified)	Cruzain noTriton inconclusive
O=C(CCSCc1ccccc1Cl)N1CCN(c2ccc(F)cc2)CC1	none
CCCCC[C@H](O)/C=C/C=C\C/C=C\C=C\[C@@H](O)CCCC(=O)O	none
O=c1oc(-c2ccco2)nc2c1cnn2-c1ccccc1	none
CCOC(=O)c1nnn(C(CC)C(=O)Nc2ccc(F)cc2)c1C(=O)OCC (stereo unspecified)	none
COc1ccc(-c2cc(C(=O)Oc3cccc(C)c3)c3cc(C)ccc3n2)cc1	none
CCOC(=O)c1c(NC(=O)/C=C/c2ccc(C)cc2)sc(C(C)=O)c1C	none
CC1CCN(S(=O)(=O)c2ccc3c(c2)N(CC(=O)NCc2ccccc2Cl)C(=O)CS3)CC1	none
CCOc1ccc(S(=O)(=O)NCCc2sc3nc(-c4ccc(F)cc4)nn3c2C)cc1	Cruzain noTriton inconclusive
CSc1ncc(Cl)c(C(=O)Nc2ccc(S(=O)(=O)N3CCC(C)CC3)cc2)n1	none
O=C(O)c1ccc2nc(-c3ccccc3)sc2c1	none
CC(C)(C)c1ccc(-c2nc(S(=O)(=O)c3ccccc3)c(N3CCOCC3)o2)cc1	none
N#Cc1c(/N=C/c2ccccc2)oc(-c2ccccc2)c1-c1ccccc1	Cruzain noTriton 32µM
CCCOc1ccc(/C=C/C(=O)Nc2ccc([N+](=O)[O-])cc2C)cc1	Cruzain noTriton 25.1µM
CCn1c(C)cc(/C=C2/NC(=O)N(Cc3ccccc3F)C2=O)c1C	Cruzain noTriton inconclusive
O=C(COc1ccc(-c2nnco2)cc1)NCc1ccccc1Cl	none
CCOC(=O)c1sc(-n2[nH]c(C)cc2=O)nc1C	Cruzain Triton inconclusive
CSCCC(NC(=O)c1cccc([N+](=O)[O-])c1)c1nc2ccccc2[nH]1 (stereo unspecified)	Cruzain noTriton inconclusive
O=C(NCc1ccccc1F)C1CCN(Cc2cc3ccccc3n2Cc2cccc(Cl)c2)CC1	Cruzain noTriton inconclusive
CCOc1ccc(NC(=O)CSc2nc(C)cc(C)n2)cc1	none
Cc1ccccc1NC(=O)COC(=O)c1ccc(CSc2ccc(Cl)cc2)cc1	Cruzain noTriton 10µM
Cc1cc(=O)oc2c(N)c(O)ccc12	none
COc1ccc(NC(=O)C2(c3ccc(NC(=O)c4ccc(OC)cc4)cc3)CCCC2)cc1	Cruzain noTriton 7.9µM
COc1cccc(-n2c(SCC(=O)Nc3cccc(C)c3)nc3c([nH]c4ccccc43)c2=O)c1	Cruzain noTriton 32µM
COc1ccc(-c2nc(SCC(=O)NC(C)CCc3ccccc3)n[nH]2)cc1 (stereo unspecified)	none
CC1CCN(c2ccccc2NC(=S)NC(=O)c2ccc(-c3cccc([N+](=O)[O-])c3)o2)CC1	Cruzain noTriton 7.9µM
CC1=C(SCCC#N)S/C(=C2\SC(C)=C(SCCC#N)S2)S1	Cruzain noTriton 25µM
Cc1cc(C)c(/C=C/c2onc(C)c2S(=O)(=O)N2CCC(C(=O)Nc3ccc(Cl)c(C(F)(F)F)c3)CC2)c(C)c1	none
Nc1c(C(=O)NC2CCCC2)sc2nc(-c3cccs3)ccc12	Cruzain noTriton 25µM
O=C(O)c1ccncc1.O=C(O)c1ccncc1.[NH2-].[NH2-].[Pt]	none
O=C(N/N=C/c1ccc(OCCCF)cc1)c1cc(OCC(F)(F)F)ccc1OCC(F)(F)F	Cruzain noTriton 25µM
CCOC(=O)c1c(NC(=O)c2ccccc2Br)sc2c1CCc1ccccc1-2	Cruzain noTriton 15.8µM
CN(C)c1ccc(-c2nn3c(-c4ccc(Cl)cc4Cl)nnc3s2)cc1	Cruzain noTriton inconclusive
O=C(CN1CCN(c2ccc(Cl)cc2)CC1)Nc1ccc(F)cc1F	none
O=C(CNC(=O)c1ccc(Cl)cc1)OCc1nc2ccccc2s1	Cruzain noTriton 16µM, Cruzain Triton 14µM
CC(C)CNC(=O)COC(=O)CNC(=O)c1cc(Cl)cc([N+](=O)[O-])c1	Cruzain noTriton 7.9µM, Cruzain Triton 10µM
O=C(Nn1c(O)c(C=C2N=c3ccccc3=N2)sc1=S)c1ccccc1	none
CCOC(=O)c1ccc(NC(=O)c2ccc3c(c2)c(C)c(C)n3Cc2ccc(F)cc2)cc1	Cruzain noTriton 7.9µM
CN(C)c1ccc(C(CNC(=O)c2ccc(C#N)cc2)c2c[nH]c3ccccc23)cc1 (stereo unspecified)	Cruzain noTriton inconclusive
Cc1ccc(-n2nnc(-c3nsc(NC(=O)c4ccccc4C)n3)c2C)cc1Cl	none
CCC(C)C(=O)Nc1nc(C)c(-c2csc(Nc3ccccc3OC)n2)s1 (stereo unspecified)	Cruzain noTriton inconclusive
Cc1sc(N/N=C/C=C/c2ccccc2)nc1-c1ccccc1	Cruzain noTriton 7.9µM
O=C1c2ccccc2OC2(C=Cc3ccccc3O2)N1Cc1ccccc1 (stereo unspecified)	Cruzain noTriton 25.1µM
COc1ccc(Cl)cc1NC(=O)CSc1nnc2[nH]c(=O)cc(-c3ccccc3)n12	none
Cc1c(Br)c([N+](=O)[O-])nn1CC(=O)Nc1sc2c(c1C(=O)OC(C)C)CCCC2	Cruzain noTriton 12.6µM
Cc1ccc(OCC(=O)Nc2ccc(Cl)c(-c3nc4ncccc4o3)c2)cc1C	none
Cc1ccc(-c2nc(CCNC(=O)C(=O)Nc3ccc(F)cc3F)cs2)cc1	none
COc1ccc(C2CC(c3cccs3)=NN2C(=O)CSc2nc3c(cnn3-c3ccccc3)c(=O)[nH]2)cc1 (stereo unspecified)	Cruzain noTriton 32µM
Cc1ccc(-n2c(SCC(=O)NCc3ccc(F)cc3)nc3c([nH]c4ccccc43)c2=O)cc1	Cruzain noTriton 16µM

Assay outcomes as filed in PubChem BioAssay.
